This is part of a sample that, as a whole, favours compounds with a hit. Of some 79,000 tested, about 15% had one in any assay. No stated cut-off is given here; in the data, active means growth inhibition above about 70%; inactive means the rest.
Key:
[1] = NCI Yeast Anticancer Drug Screen. Data for the rad50 strain (AID 155);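 further: 0% = growth of vehicle-only cultures of the same strain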; conditions: S. cerevisiae rad50 strain growth inhibition; at 50.0 µM; stronger effect = higher value
Procedure, shortened: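 A DNA repair-deficient yeast mutant serves as the test organism; compound-induced growth inhibition is calculated against vehicle-treated cells.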

[2] = NCI Yeast Anticancer Drug Screen. Data for the mec2-1 strain (AID 157); conditions: S. cerevisiae mec2-1 strain, at 50.0 µM, stronger effect = higher value
Procedure, shortened: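 Growth inhibition is read against vehicle-treated controls after compound exposure of the mec2-1 yeast strain, which is defective in DNA damage repair or cell cycle control.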

[3] = NCI Yeast Anticancer Drug Screen. Data for the sgs1 mgt1 strain (AID 161);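 further: 0% = growth of cultures given vehicle only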; conditions: S. cerevisiae sgs1 mgt1 strain, at 50.0 µM, stronger effect = higher value
Procedure, shortened: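 Percent growth inhibition was derived by comparing compound-exposed mutant yeast with vehicle-exposed cultures. The strain carries alterations in DNA damage repair.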

[4] = NCI Yeast Anticancer Drug Screen. Data for the cln2 rad14 strain (AID 165);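 further: 0% = growth equal to vehicle treated cultures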; conditions: S. cerevisiae cln2 rad14 strain, at 50.0 µM, stronger effect = higher value
Procedure, shortened: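 Growth inhibition, relative to vehicle-treated controls, is the read-out. The test organism is a yeast strain with defined genetic alterations, cln2 rad14.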

[5] = NCI Yeast Anticancer Drug Screen. Data for the bub3 strain (AID 167); conditions: S. cerevisiae bub3 mutant strain, at 50.0 µM, stronger effect = higher value
Procedure, shortened: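 Inhibition values come from growth of compound-treated mutant yeast normalised to vehicle-treated controls.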

[6] = NCI Yeast Anticancer Drug Screen. Data for the mlh1 rad18 strain (AID 175); conditions: S. cerevisiae mlh1 rad18 strain growth inhibition; at 50.0 µM; stronger effect = higher value
Procedure, shortened: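 Cells of a genetically altered yeast strain, deficient in DNA damage repair, were treated with compound. Their growth was then compared with that of vehicle-treated cultures to give inhibition.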

Measured: growth inhibition

CC1=CC(O)(c2ccccc2)C(N2CCOCC2)N1O (stereo unspecified)
inactive: [1] -2.85% | [2] -25.6% | [3] -3.5% | [4] 13.6% | [5] 23.4% | [6] -8.55%

NC(=O)NC1CCCCCCC1
inactive: [1] 5.95% | [2] -14.9% | [3] 1.05% | [4] -7.45% | [5] 4.75% | [6] 0.3%

COc1cc(C(=O)N2CCCCCCC2)cc(OC)c1OC
inactive: [1] -13.8% | [2] 38.5% | [3] 10.9% | [4] -19.7% | [5] 28.7% | [6] -6.45%

OC1CC2CCC(C1)N2c1ccccc1 (stereo unspecified)
inactive: [1] 2.35% | [2] 4.95% | [3] 16.6% | [4] -29.9% | [5] 19.1% | [6] 14.3%

CC(=O)CC(=O)Nc1ccc(C)c(C)c1
inactive: [1] -4.6% | [2] 2.15% | [3] 10% | [4] 7.95% | [5] 40% | [6] 12.5%

COc1ccc(C=C(c2ccc(OCc3ccccc3)cc2)c2ccc(OCc3ccccc3)cc2)cc1
inactive: [1] 13.2% | [2] -7.7% | [3] 6.55% | [4] 7.5% | [5] -28.1% | [6] -28.1%

COc1ncnc2ccccc12
inactive: [1] -30.9% | [2] -16.8% | [3] -20.8% | [4] -32.8% | [5] -25.2% | [6] -25.1%

O=N/C(=C(\c1ccccc1)N1CCOCC1)c1ccccc1
inactive: [1] -10.2% | [2] 11.8% | [3] 9.6% | [4] -2.45% | [5] -20.6% | [6] 6.45%

NC(=Nc1ccc(Br)cc1)/N=C(/N)Nc1cccc(S(=O)(=O)Nc2ncc(Cl)cn2)c1
inactive: [1] 10.2% | [2] -8.75% | [3] 25.2% | [4] 15.8% | [5] 1.95% | [6] 4.95%

Cc1ccc(CCOS(=O)(=O)c2ccc(C)cc2)cc1
inactive: [1] 13.5% | [2] -26.5% | [3] -1.3% | [4] 10.2% | [5] 28% | [6] 10.7%

COc1cc2c[n+]3c4c(cccc4c2cc1OC)CC3
inactive: [1] 5.75% | [2] 0.55% | [3] 1.15% | [4] -2.7% | [5] 3.2% | [6] -13.7%

O=C(Nc1ccccc1Cl)Nc1ccccc1Br
inactive: [1] 16.8% | [2] 11.7% | [3] 14.7% | [4] 12.2% | [5] 6.8% | [6] -17.3%

COC(=O)c1cc(O)c(C(=O)OC)s1
inactive: [1] 3.05% | [2] -9.75% | [3] -0.55% | [4] -27.9% | [5] 14.8% | [6] 11.2%

NC(=O)C(=O)CC(=O)c1ccccc1NC1=CC(=O)C(=O)c2ccccc21
inactive: [1] 41% | [2] 29.1% | [3] 20.4% | [4] 30.4% | [5] 36.4% | [6] 37.5%

O=Cc1ccc(/C=C2\NC(=O)NC2=O)cc1
inactive: [1] -6.25% | [2] -7.9% | [3] -26.9% | [4] -0.05% | [5] -9.3% | [6] -5.55%

Cc1cc(=O)oc2c(C)c3oc4c(c3cc12)CN(C)CC4
inactive: [1] 26.9% | [2] 10.9% | [3] 25.4% | [4] 20% | [5] 13.9% | [6] 25.8%

COC(=O)C(C(=O)OC)C(Br)(OC(C)=O)OC(C)=O
inactive: [1] -8.95% | [2] 8.2% | [3] 4.55% | [4] 6.65% | [5] 11.1% | [6] -3.35%

O=c1cc(-c2ccccc2)c2ccc(O)cc2o1
inactive: [1] -11.8% | [2] 1.45% | [3] 20.4% | [4] 3% | [5] 2% | [6] -1.2%

Cc1cccc(C(=O)OCCBr)c1
inactive: [1] 27.1% | [2] 3.95% | [3] 13.7% | [4] -28.4% | [5] 9.9% | [6] 10.9%

CCc1cccc(CC)c1NC(=S)NC(=O)c1ccc(Br)cc1
inactive: [1] -5.3% | [2] -1.25% | [3] -7.9% | [4] 8.3% | [5] -9.5% | [6] -9.75%

NNC(=O)c1csnn1
inactive: [1] -24.6% | [2] -22.6% | [3] -24.5% | [4] -25.4% | [5] -23.6% | [6] -7%

O=C(Nc1c(Cl)cccc1Cl)OCc1ccco1
inactive: [1] 7.5% | [2] -10.6% | [3] 24.1% | [4] 3.15% | [5] 23.4% | [6] 19.6%

CCC(=O)[C@H]1CC[C@H]2[C@@H]3CCC4=CC(=O)CC[C@]4(C)[C@H]3CC[C@]12C
inactive: [1] -7.6% | [2] 26.9% | [3] 32% | [4] 6.5% | [5] 37.5% | [6] 2.45%

C/C(=N\N=C(/C)c1ccc(-c2ccccc2)cc1)c1ccc(-c2ccccc2)cc1
inactive: [1] 1.2% | [2] -27.8% | [3] 19.1% | [4] 2.2% | [5] 20.8% | [6] 13.3%

O=P(Nc1ccc(Cl)cc1)(Nc1ccc(Cl)cc1)N1CCCCC1
inactive: [1] 23% | [2] -45.1% | [3] 5.8% | [4] -21% | [5] 19.9% | [6] 9.2%

CCC/C=C1\CCC(CN(C)C)C1=O (stereo unspecified)
inactive: [1] -9.8% | [2] 7.85% | [3] 18.6% | [4] -1.4% | [5] -11.9% | [6] 15.1%

O=C1c2ccccc2C(O)N1CCc1c[nH]c2ccccc12 (stereo unspecified)
inactive: [1] 12.4% | [2] -24.1% | [3] -12.1% | [4] 8.2% | [5] 1.3% | [6] -10.9%

CCCCC(=O)NCCNC(=O)CCCC
inactive: [1] -0.5% | [2] 7% | [3] -1.8% | [4] -18.6% | [5] 14.2% | [6] 9.55%

CCOC(=O)c1ccccc1OC(=O)Oc1ccccc1C(=O)OCC
inactive: [1] 17.9% | [2] 10.2% | [3] -5.25% | [4] -23.1% | [5] -5.55% | [6] 33.9%

CCCCCCCCCCCCCCCc1nnc(SC)s1
inactive: [1] -22.6% | [2] -39% | [3] -14.9% | [4] 15.3% | [5] -3.15% | [6] 11.2%

CCCCC(CC)COCCC(=O)O (stereo unspecified)
inactive: [1] -9.55% | [2] -8.55% | [3] -4.25% | [4] -55.9% | [5] -19.8% | [6] -18.8%

CC(C)(Nc1nc2c(ncn2C2OC(CO)C(O)C2O)c(=O)[nH]1)P(=O)(O)O (stereo unspecified)
inactive: [1] 4.4% | [2] -0.4% | [3] 17% | [4] 11.1% | [5] -5.4% | [6] 2.9%

CC(N)(C(=O)O)c1ccccc1 (stereo unspecified)
inactive: [1] -2.45% | [2] -2.45% | [3] 18.6% | [4] -25.2% | [5] -13.9% | [6] -21.4%

COc1cc(O)c2c(c1)C(=O)c1cc(C)cc(O)c1C2=O
inactive: [1] -15.1% | [2] -22.9% | [3] -18.6% | [4] -21.1% | [5] -26.2% | [6] -10.8%

N#CC(CC(=O)NN)C(=O)NN (stereo unspecified)
inactive: [1] -20.4% | [2] -8.9% | [3] -21% | [4] -12.4% | [5] -38.7% | [6] -22.5%

COc1ccc2ccccc2c1C1OC(=O)c2ccccc21 (stereo unspecified)
inactive: [1] 37.8% | [2] 24.6% | [3] 51.7% | [4] 33.4% | [5] 25.2% | [6] 52.5%

CC(C)(C)/C(=N\O)c1ccccc1
inactive: [1] -8.8% | [2] -13.6% | [3] -23.3% | [4] -8.05% | [5] -17.4% | [6] -23.3%

COc1ccc2c(c1)C(O)C(NCc1ccccc1)C2 (stereo unspecified)
inactive: [1] -13.6% | [2] -7.75% | [3] -0.45% | [4] -9.9% | [5] 8.5% | [6] -8.55%

COC(=S)SSC(=S)NCCN(CCNC(=S)SSC(=S)OC)C(=S)SSC(=S)OC
inactive: [1] 2.05% | [2] 6.2% | [3] -2.65% | [4] -2.7% | [5] 7.8% | [6] 26.6%

C=CC(=N)N
inactive: [1] 12.3% | [2] 2.4% | [3] -5% | [4] 8.45% | [5] 6.6% | [6] 7.6%

CC(=O)C(OCCCl)OCCCl
inactive: [1] 2.9% | [2] -7.65% | [3] 1.6% | [4] -1.5% | [5] 0.3% | [6] -2.95%

From PubChem BioAssay (NCI)
